Assay results published in the supplement of paper PMC7156485.
± gives the standard deviation of the averaged measurements.

Key:
Conditions in all cases: concentration: 10 µM; 24 h
HCC1569 [1] = assay: cell number relative to DMSO (% of DMSO); higher = more cells (less growth inhibition / toxicity)
How it was run: (§1)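 HCC1569 and TDF cells were seeded at 800 per well in 384-well plates in RPMI with 10% FBS and treated with compounds at 10 µM for 24 h at 37 °C, in triplicate. After fixation in 3.7% formaldehyde, cells were stained with a rabbit anti-H1.0 antibody, an AlexaFluor 647 secondary and DAPI, and six fields per well were imaged at ×10. H1.0 nuclear intensity or cell number is given as percent of the plate control, using the median of replicates, with HCC1569 values smoothed for positional effects.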

TDF [2] = assay: as above
How it was run: as §1

TDF [3] = assay: H1.0 immunofluorescence intensity relative to DMSO (% of DMSO); higher = stronger H1.0 induction, active = 120 or more
How it was run: as §1

HCC1569 [4] = assay: H1.0 immunofluorescence intensity relative to DMSO (% of DMSO); higher = stronger H1.0 induction, active = 140 or more
How it was run: as §1
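Wherever H1.0 immunofluorescence intensity relative to DMSO is given: TDF is a line of transformed human dermal fibroblasts of mesenchymal origin.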
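Wherever cell number relative to DMSO is given: TDF denotes transformed human dermal fibroblasts of mesenchymal origin.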

| Compound | cell number (HCC1569 [1]) | cell number (TDF [2]) | H1.0 immunofluorescence intensity (TDF [3]) | H1.0 immunofluorescence intensity (HCC1569 [4]) |
| --- | --- | --- | --- | --- |
| CC=C1CC(C)C(C)(O)C(=O)OCC2=CCN3CCC(OC1=O)C23 (stereo not given) [Senecionine] | 98.6 | 101 | 108 (inactive) | 91.8 (inactive) |
| CCN(CC)C(=O)NC1CC2c3cccc4[nH]cc(c34)CC2N(C)C1 (stereo not drawn) [R(+)-Terguride] | 101 | 110 | 91.9 (inactive) | 99.5 (inactive) |
| CCCN1CCCC(c2cccc(O)c2)C1.Cl (stereo not drawn) [R(+)-3PPP hydrochloride] | 104 | 106 | 88.2 (inactive) | 103 (inactive) |
| CN1CCN(c2ccc3ccccc3n2)CC1.O=C(O)C=CC(=O)O.O=C(O)C=CC(=O)O [Quipazine, N-methyl-, dimaleate] | 102 | 104 | 93 (inactive) | 89.8 (inactive) |
| CCCC(C)(COC(N)=O)COC(=O)NC(C)C (stereo not given) [Carisoprodol] | 97.4 | 90.8 | 99.6 (inactive) | 106 (inactive) |
| COc1cc(C2c3cc4c(cc3C(O)C3COC(=O)C23)OCO4)cc(OC)c1OC (stereo not given) [Picropodophyllin] | 58.3 | 10.9 | 165 (active) | 128 (inactive) |
| Br.CN1CCc2cc(O)cc3c2C1Cc1ccc(O)c(O)c1-3 (stereo not drawn) [R(-)-2,10,11-Trihydroxyaporphine hybrobromide] | 99 | 113 | 84.4 (inactive) | 94.3 (inactive) |
| CCN(C)C(=O)Oc1cccc(C(C)N(C)C)c1 (stereo not given) [Rivastigmine] | 102 | 114 | 90 (inactive) | 105 (inactive) |
| O=C(O)C1CCN1 [L-azetidine-2-carboxylic acid] | 100 | 103 | 92.3 (inactive) | 92 (inactive) |
| CC(C)NP(=O)(NC(C)C)OP(=O)(NC(C)C)NC(C)C [Tetraisopropyl pyrophosphoramide] | 99.2 | 104 | 94.9 (inactive) | 105 (inactive) |
| Cc1[nH]c2ccc(O)cc2c1CCN.O=C(O)C=CC(=O)O [2-Methyl-5-hydroxytryptamine maleate] | 106 | 98.7 | 98.3 (inactive) | 85.2 (inactive) |
| CC1OC(C[N+](C)(C)C)CC1O.[Cl-] (single isomer, unassigned; (+)) [(+)-Muscarine chloride] | 106 | 116 | 93 (inactive) | 83.8 (inactive) |
| O=C1C=C2C=CC3CC2(O1)C1CCCCN31 (stereo not given) [Securinine] | 87.8 | 76.4 | 102 (inactive) | 99.9 (inactive) |
| NCCCP(=O)(O)O [3-Aminopropylphosphonic acid] | 97.9 | 90.3 | 95.4 (inactive) | 101 (inactive) |
| Br.CCC1CN2CCc3cc(OC)c(OC)cc3C2CC1CC1NCCc2cc(O)c(OC)cc21 (stereo not given) | 59.6 | 21.4 | 135 (active) | 104 (inactive) |
| O=C1CSC(c2ccccc2Cl)c2cc(Cl)ccc2N1 (stereo not given) | 103 | 105 | 95.3 (inactive) | 115 (inactive) |
| Nc1ccc(CCN2CCN(c3cccc(C(F)(F)F)c3)CC2)cc1 | 95.1 | 98.9 | 99.4 (inactive) | 107 (inactive) |
| C[N+]1(C)CCc2cc3c(cc2C1C1OC(=O)c2c1ccc1c2OCO1)OCO3.[Br-] (single isomer, unassigned; (-)) [(-)-Bicuculline methbromide, 1(S), 9(R)] | 101 | 104 | 94.2 (inactive) | 96.4 (inactive) |
| O=C1NC(=O)c2c1c1c3ccccc3[nH]c1c1[nH]c3ccccc3c21 | 98.8 | 126 | 79.9 (inactive) | 127 (inactive) |
| CCCCCC1OC1CC=CCCCCCCCC(=O)O (stereo not given) [Leukotoxin B (12,13-EODE)] | 105 | 106 | 96.8 (inactive) | 100 (inactive) |
| NCCN(CCN)N(O)N=O [1,1-bis(2-aminoethyl)-2-hydroxy-3-oxotriazane] | 99.5 | 97.5 | 93.1 (inactive) | 95 (inactive) |
| CCC1(c2ccc(N)cc2)CCC(=O)NC1=O (racemic) | 98.8 | 109 | 85.7 (inactive) | 89.1 (inactive) |
| Fc1cc(F)c2c(c1)C1C=CCC1C(c1cccnc1)N2 (stereo not given) | 69.8 | 52.7 | 126 (active) | 169 (active) |
| CN1CCc2cc3c(cc2C1C1OC(=O)c2c1ccc1c2OCO1)OCO3 (single isomer, unassigned; (+)) [(+)-Bicuculline] | 92.1 ± 16 | 89.1 ± 15 | 98.9 (inactive) | 92.6 (inactive) |
| [Cl-].c1ccc2c(c1)[I+]c1ccccc1-2 [Diphenyleneiodonium chloride] | 61.4 | 34 | 123 (active) | 125 (inactive) |
